A selection: hits, their analogues and other compounds. The true share with any hit is near 12%.
BAZ2B inh: qHTS Assay for Inhibitors of BAZ2B | Bromodomain adjacent to zinc finger domain protein 2B (Homo sapiens), Q9UIF8 | AlphaScreen BAZ2B-H3K14Ac peptide displacement | Potency, µM (highest dose often 114 µM), usual class: inhibitors | 360,000 tested, 4.4% active | AID 504333, 2011; further: nearly all actives have a fitted effect of over 60% in size
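AlphaScreen displacement: compounds (up to 110uM) incubated 30 min at room temperature with a preformed 50 nM BAZ2B/50 nM biotinylated H3K14Ac peptide complex in PBS pH 7.4 with Tween-20. Donor and acceptor beads at 10 ug/mL final added, 20 min light-protected before reading.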
JMJD2A Tudor inh: qHTS Assay for Inhibitors of JMJD2A-Tudor Domain. Lysine-specific demethylase 4A (Homo sapiens), O75164. AlphaScreen JMJD2A-Tudor / H3K4me3 peptide binding. Potency, µM (top dose mostly 114 µM), usual class: inhibitors. 390,000 tested, 4.4% active; further: nearly all actives have a fitted effect of over 50% in size
Sfp PPTase inh: qHTS Assay for Inhibitors of Bacillus subtilis Sfp phosphopantetheinyl transferase (PPTase); Biochemical Sfp PPTase activity, qHTS; Potency, µM, most hits filed as inhibitors; 310,000 tested, 3.5% active; AID 1490, 2009;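 further: the enzyme is Sfp with the accession as filed and its product quenches rhodamine fluorescence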
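Fluorescence-quenching assay with 15 nM Sfp, 5 uM rhodamine-CoA and 12.5 uM BHQ-2-labelled ybbR peptide in pH 7.6 Hepes/MgCl2 buffer. Enzyme was pre-incubated with compound for 15 min at room temperature. Rate was taken from the 30-min fluorescence change (525/598 nm).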
HP1b chromo inh: HTS for Inhibitors of HP1-beta Chromodomain Interactions with Methylated Histone Tails; AID 540317, 2011; Potency, µM (top dose mostly 114 µM), usual class: inhibitors; AlphaScreen HP1-beta / biotin-H3K9me3 peptide binding; Chromobox protein homolog 1 (Homo sapiens), P83916; 390,000 tested, 0.56% active; further: nearly all actives have a fitted effect of over 70% in size
Target sequence (P83916 whole entry, looked up): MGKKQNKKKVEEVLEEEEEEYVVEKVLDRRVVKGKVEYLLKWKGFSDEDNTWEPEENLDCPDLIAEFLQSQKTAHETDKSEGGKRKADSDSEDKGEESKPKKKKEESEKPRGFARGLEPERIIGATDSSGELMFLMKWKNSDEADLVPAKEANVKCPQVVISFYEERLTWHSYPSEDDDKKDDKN
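AlphaScreen: HP1-beta (50 nM) preformed 30 min with biotin-H3(1-18)K9me3 peptide (50 nM) in PBS pH 7.4, 0.01% Tween-20. Compound added for 30 min at RT, then streptavidin donor/nickel chelate acceptor beads (10 ug/mL) for 30 min.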
L3MBTL1 block: qHTS Assay for the Inhibitors of L3MBTL1 | Lethal(3)malignant brain tumor-like protein 1 (Homo sapiens), Q9Y468 | AlphaScreen L3MBTL1–H3K9me1 peptide binding | Potency, µM (titrated, usually from 57.1 µM), most hits filed as inhibitors | 230,000 tested, 0.66% active | AID 485360, 2010; further: nearly all actives have a fitted effect of over 60% in size
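Displacement of a biotinylated histone H3(1-15) peptide monomethylated at Lys9 (75 nM) from L3MBTL1 (50 nM) was measured by AlphaScreen after a 30 min room-temperature compound incubation; cefsulodin titration served as intraplate control.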
G9a block: qHTS Assay for Inhibitors of Histone Lysine Methyltransferase G9a; Histone-lysine N-methyltransferase EHMT2 (Homo sapiens), Q96KQ7; G9a H3K9 monomethylation, AlphaScreen, 2 h; Potency, µM (top dose mostly 102 µM), usual class: inhibitors; 350,000 tested, 8.8% active; AID 504332, 2011; further: nearly all actives have a fitted effect of over 75% in size
Target sequence (Q96KQ7 913-1193 limits assumed): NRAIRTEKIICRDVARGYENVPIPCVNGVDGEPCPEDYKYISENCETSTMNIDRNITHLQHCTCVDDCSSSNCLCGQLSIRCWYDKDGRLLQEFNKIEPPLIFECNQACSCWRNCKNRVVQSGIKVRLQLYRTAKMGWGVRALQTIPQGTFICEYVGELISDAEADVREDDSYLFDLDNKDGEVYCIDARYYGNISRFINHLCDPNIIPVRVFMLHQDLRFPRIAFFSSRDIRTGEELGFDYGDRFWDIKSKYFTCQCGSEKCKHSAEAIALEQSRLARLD
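G9a (20 nM) was preincubated 15 min with compound, then reacted 2 h at room temperature with 500 nM biotin-H3K9 peptide and 20 µM SAM. Monomethyl-H3K9 detected by AlphaScreen using anti-H3K9me1 antibody.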
Each line names hits and unclear results; the compound was inactive in the other large screens. The call rests on the fitted dose curve; in most records, active means well fitted curve in the direction sought with a large enough effect; inconclusive means small, poorly fitted or top-dose-only effect, or another doubt; inactive means no such curve, though single readings can be large; an effect the other way counts as inactive or inconclusive.

COc1cc(C2C(C(=O)N3CCOCC3)=C(C)NC3=C2C(=O)CCC3)ccc1OC(C)=O (stereo not drawn)	Sfp PPTase inh inconclusive, G9a block 1.6µM
COc1ccc(Cl)cc1NC(=S)N(Cc1ccc(C(=O)O)cc1)Cc1ccc(OC)c(OC)c1	Sfp PPTase inh 40µM, G9a block 28µM (no result: L3MBTL1 block)
CCOC(=O)c1sc(N2C(=O)c3oc4cc(C)c(C)cc4c(=O)c3C2c2ccc(C)cc2)nc1C (stereo not drawn)	none (no result: Sfp PPTase inh, L3MBTL1 block)
COc1ccc(OCc2nc3ccc(S(=O)(=O)Nc4ccccc4Cl)cc3[nH]2)cc1	JMJD2A Tudor inh 40µM
N[C@H](C(=O)O)C(O)C(O)C(O)CO (stereo partly drawn)	none (no result: BAZ2B inh, JMJD2A Tudor inh, HP1b chromo inh, L3MBTL1 block, G9a block)
C[n+]1cccc2cccc([O-])c21	BAZ2B inh 56µM, JMJD2A Tudor inh inconclusive, L3MBTL1 block 28µM (no result: G9a block)
CC1(c2ccccc2Cl)NC(=O)N(CC(=O)Nc2ccc(N3CCCCC3)cc2)C1=O (stereo not drawn)	BAZ2B inh 35.5µM, JMJD2A Tudor inh inconclusive, G9a block 14.1µM (no result: Sfp PPTase inh)
CC(C)CNC(=O)C(=O)NN=C1CCCCCC1	none
CCOC(=O)c1ccc(NC(=O)CC2C(=O)N(c3cccc(OC)c3)C(=O)N2Cc2ccc(OC)cc2)cc1 (stereo not drawn)	none (no result: Sfp PPTase inh, L3MBTL1 block)
CCOC(=O)C(C(C)=O)c1c(Br)c(O)c(O)c2c(C(=O)c3ccc(C)cc3)coc12 (stereo not drawn)	BAZ2B inh 40µM, JMJD2A Tudor inh inconclusive, Sfp PPTase inh 13µM, HP1b chromo inh inconclusive, G9a block inconclusive
O=C1C(=O)N(Cc2ccncc2)C(c2cccc(O)c2)/C1=C(\O)c1ccc2c(c1)OCCO2 (stereo not drawn)	BAZ2B inh inconclusive, G9a block 45µM (no result: L3MBTL1 block)
Cc1ccc([N+](=O)[O-])cc1S(=O)(=O)NCCc1c(C)[nH]c2ccccc12	BAZ2B inh 50.1µM, JMJD2A Tudor inh inconclusive, G9a block inconclusive
N#C/C(=C/c1cn(Cc2ccc(F)cc2)c2ccccc12)C(=O)Nc1cccc(Cl)c1	none (no result: Sfp PPTase inh, L3MBTL1 block)
Cc1ccc(-c2[nH][nH]c(=O)c(=O)c2N=Nc2ccccc2)cc1	HP1b chromo inh inconclusive, G9a block 45µM (no result: L3MBTL1 block)
CN(C)S(=O)(=O)c1cc(NC(=O)c2cc(=O)c3ccccc3o2)ccc1Cl	Sfp PPTase inh 32µM, G9a block inconclusive (no result: L3MBTL1 block)
CCC(C)NC(=O)CSc1nc2n[nH]c(C)c2c(=N)n1-c1ccc(C)c(Cl)c1 (stereo not drawn)	none (no result: Sfp PPTase inh, L3MBTL1 block)
CN(CC(=O)NCc1ccccc1Cl)S(=O)(=O)c1ccc2c(c1)c(=O)n(C)c(=O)n2C	none (no result: Sfp PPTase inh, L3MBTL1 block)
CCOC(=O)N1CCN(C(=O)c2ccc3c(c2)N(CC)CCS3)CC1	Sfp PPTase inh 50µM, G9a block 35µM (no result: L3MBTL1 block)
NC(=O)NC(=O)COC(=O)c1ccc(Cl)c(S(=O)(=O)N(Cc2ccccc2)c2ccc(Cl)cc2)c1	none
CCN1C(=O)c2ccccc2S(=O)c2ccc(C(=O)N3CCN(c4ccc(F)cc4)CC3)cc21 (stereo not drawn)	none (no result: Sfp PPTase inh, L3MBTL1 block)
CCN(CC)S(=O)(=O)c1ccc(N2CCCC2)c(NS(=O)(=O)c2ccc([N+](=O)[O-])cc2)c1	G9a block 10µM
COc1ccc(NS(=O)(=O)c2ccc3nc(COc4ccc5ccccc5c4)[nH]c3c2)cc1	JMJD2A Tudor inh inconclusive, G9a block inconclusive
O=C(O)C1Cc2ccccc2CN1C(=O)COc1ccc(Cl)cc1 (stereo not drawn)	L3MBTL1 block inconclusive, G9a block 45µM
CCCCOc1ccc(C(=O)Nc2ccc(C)cc2[N+](=O)[O-])cc1	BAZ2B inh inconclusive, JMJD2A Tudor inh inconclusive
C/C(=N\N1C(=O)c2ccccc2NC1c1ccco1)c1ccccc1O (stereo not drawn)	BAZ2B inh 71µM, JMJD2A Tudor inh inconclusive, HP1b chromo inh inconclusive
CCOC(=O)N1CCN(C(=O)COC(=O)c2ccccc2NCCO)CC1	G9a block 50µM (no result: Sfp PPTase inh)
O=C(N/N=C(\c1ccccc1)c1cccnc1)c1cc(O)ccc1O	Sfp PPTase inh inconclusive, G9a block 10µM (no result: JMJD2A Tudor inh, HP1b chromo inh, L3MBTL1 block)
